# Laboratory results published in PubChem BioAssay.
# For part of these data: Results with a measured potency or affinity are listed apart. Activity calls are given as the source filed them.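 Rule for the calls, unless noted: active = membrane potential signal rise above negative control mean plus 3 SD in both duplicates, also active in the earlier TRPC4 screen; inactive = the rest.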
# Key:
# [1] = system: TRPC4 beta (transient receptor potential cation channel C4), mouse; assay: activators of mouse TRPC4 channel, confirmation, cell-based, Fluo4 calcium, HEK293 TRPC4beta/mu-opioid, duplicates, 10 µM (AID 2426;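 active = fluorescence ratio normalized to control raised more than 50% in primary screen plus both repeat runs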;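 note: percent rise of integrated ratio over buffer wells lacking compound which define 0%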); settings: Fluo4 calcium fluorescence, at 10 µM; stronger effect = higher value
# [2] = system: transient receptor potential cation channel C4 beta (TRPC4), mouse; assay: activators of mouse TRPC4 channel, confirmation, cell-based, second round, Fluo4, HEK293 TRPC4beta/mu-opioid, 1 µM (AID 2461;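 active = primary screen active and over 50% activation in each of two duplicate runs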;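 for activation: 0% = wells without test compound as baseline of integrated fluorescence ratio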); settings: Fluo4 calcium fluorescence, at 1 µM; stronger effect = higher value
# [3] = system: TRPC4 (transient receptor potential cation channel C4 beta), mouse; assay: positive allosteric modulators of mouse TRPC4, confirmation, cell-based, second round, Fluo-4, HEK293 TRPC4beta/mu-opioid, 1 µM (AID 2554;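 active = primary screen hit whose fluorescence ratio, in both repeats, exceeds the weak agonist control mean by 3 SD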); settings: DAMGO EC20, Fluo-4 calcium flux, at 1 µM; stronger effect = higher value
# [4] = system: TRPC4 beta (transient receptor potential cation channel C4), mouse; assay: positive allosteric modulators of mouse TRPC4, confirmation, cell-based, Fluo-4, HEK293 TRPC4beta/mu-opioid (AID 2555;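 active = primary screen hit whose calcium fluorescence ratio, in both repeats, exceeds the weak agonist control mean by 3 SD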); settings: DAMGO EC20, Fluo-4 calcium flux, at 10 µM; stronger effect = higher value
# [5] = target: Short transient receptor potential channel 4 (Mus musculus) (UniProt Q9QUQ5); assay: inhibitors of mouse TRPC4 channel, confirmation, cell-based, Fluo4, HEK293 TRPC4beta/mu-opioid (AID 2636;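 active = calcium signal cut by more than 3 SD below the full-agonist control yet still positive, in both repeats and the earlier primary screen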); settings: DAMGO, Fluo4 calcium flux, at 10 µM; stronger effect = higher value
# [6] = target: Short transient receptor potential channel 4 (Mus musculus) (UniProt Q9QUQ5); assay: inhibitors of mouse TRPC4 channel, confirmation, cell-based, second round, Fluo4, HEK293 TRPC4beta/mu-opioid, 1 µM (AID 2637;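 active = calcium signal ratio cut to more than 3 SD under the fully stimulated control mean yet still positive, in both repeats and the primary screen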); settings: Fluo4 calcium flux, DAMGO, at 1 µM; stronger effect = higher value
# [7] = target: Short transient receptor potential channel 4 (Mus musculus) (UniProt Q9QUQ5); assay: TRPC4 positive allosteric modulators, dose response, cell-based, HEK293 TRPC4/mu-opioid, Fluo-4 calcium, EC20 DAMGO (AID 434941;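 active = earlier screen potentiator hit that boosts the TRPC4 ion channel at some dose, with a dose response; inactive = no potentiation, no dose response, or not a prior hit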;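 note: calcium entry triggered by an EC20 dose of DAMGO at the co-expressed mu-opioid receptor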)
# [8] = target: Short transient receptor potential channel 4 (Mus musculus) (UniProt Q9QUQ5); assay: mouse TRPC4 channel inhibitors, dose response, cell-based, HEK293 TRPC4/mu-opioid, Fluo-4 calcium (AID 434942;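 active = primary screen inhibitor hit that blocks the TRPC4 channel at some tested dose, yielding a dose curve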)
# [9] = target: Short transient receptor potential channel 6 (Mus musculus) (UniProt Q61143); assay: inhibition of mouse TRPC6 channel, confirmation, selectivity assay for TRPC4 inhibitor project, cell-based, HEK293, membrane potential dye, duplicate (AID 434948;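 active = active in primary screen and both duplicates, each dropping signal beyond three positive-control SD with fluorescence still positive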); settings: HEK293 TRPC6, membrane potential dye fluorescence, at 10 µM, stimulated with maximal-effect acetylcholine; stronger effect = higher value
# [10] = target: Short transient receptor potential channel 6 (Mus musculus) (UniProt Q61143); assay: activation of mouse TRPC6 channel, confirmation, selectivity assay for TRPC4 activator project, cell-based, HEK293, membrane potential dye, duplicate (AID 434950); settings: HEK293 TRPC6, membrane potential fluorescence, at 10 µM; stronger effect = higher value;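 for activation: 0% = buffer only wells and 100% = acetylcholine maximal-effect wells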
# [11] = target: Short transient receptor potential channel 6 (Mus musculus) (UniProt Q61143); assay: TRPC6 potentiation by TRPC4 potentiator hits, confirmation, selectivity assay for TRPC4 potentiator project, HEK293 cells, membrane potential dye, duplicate (AID 434952;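 active = compound raising the membrane signal above positive-control mean plus 3 SD in both repeats, and a primary screen hit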); settings: HEK293 TRPC6, membrane potential dye fluorescence, at 10 µM, maximal acetylcholine added after compound; stronger effect = higher value
# [12] = target: Short transient receptor potential channel 4 (Mus musculus) (UniProt Q9QUQ5); assay: calcium flux activators in TRPC4/5HT1a cells, counter-screen for TRPC4 activator project, cell-based, second counter screen, HEK293 TRPC4/5HT1a, Fluo-4 (AID 434977;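 active = calcium signal rise above buffer-control mean plus 5 SD in both duplicates, and also a hit in the primary screen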;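 for activation: plate controls were assay buffer for no effect and maximal serotonin response for full effect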); settings: Fluo-4 calcium flux, at 10 µM; stronger effect = higher value
# [13] = calcium flux inhibitors in TRPC4/5HT1a cells, confirmation, counter-screen for TRPC4 inhibitor project, cell-based, second counter screen, HEK293 TRPC4/5HT1a, Fluo-4 (AID 434978;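 active = primary screen active whose calcium signal fell more than 3 SD beyond the full-serotonin control mean in both duplicate plates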;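 note: serotonin given first at submaximal then at maximal dose after compound preincubation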); settings: Fluo-4 calcium flux, at 10 µM, serotonin added to trigger calcium flux; stronger effect = higher value
# [14] = system: TRPC4 (mouse), co-expressed with 5HT1a in HEK293; assay: calcium flux potentiators in TRPC4/5HT1a cells, confirmation, counter-screen for TRPC4 potentiator project, cell-based, second counter screen, HEK293 TRPC4/5HT1a, Fluo-4 (AID 434979;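 active = signal rise over 3 SD above mean of control wells given weak agonist, in both repeats and first screen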); settings: Fluo-4 calcium flux, at 10 µM, serotonin added at its EC20 dose; stronger effect = higher value
# [15] = calcium flux activation in mu-opioid HEK293 cells, confirmation, counter-screen for TRPC4 activator project, cell-based, HEK293 mu-opioid receptor line (AID 449723;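 active = hit in primary screen, with calcium signal over 5 SD above buffer well mean in both duplicates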;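 note: counter screen cells carry the mu-opioid receptor alone and lack TRPC4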); settings: Fluo-4 calcium fluorescence, at 10 µM; stronger effect = higher value
# [16] = calcium flux enhancement in mu-opioid HEK293 cells, confirmation, counter-screen for TRPC4 allosteric potentiator project, cell-based, HEK293 mu-opioid receptor line (AID 449724;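 active = calcium signal rise more than 3 SD above the low-dose agonist control mean, in both duplicate plates and the primary screen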); settings: Fluo-4 calcium flux, at 10 µM, compound added before EC20 DAMGO stimulus; stronger effect = higher value
# Sequence of Short transient receptor potential channel 4 (Mus musculus) (Q9QUQ5 whole entry, looked up): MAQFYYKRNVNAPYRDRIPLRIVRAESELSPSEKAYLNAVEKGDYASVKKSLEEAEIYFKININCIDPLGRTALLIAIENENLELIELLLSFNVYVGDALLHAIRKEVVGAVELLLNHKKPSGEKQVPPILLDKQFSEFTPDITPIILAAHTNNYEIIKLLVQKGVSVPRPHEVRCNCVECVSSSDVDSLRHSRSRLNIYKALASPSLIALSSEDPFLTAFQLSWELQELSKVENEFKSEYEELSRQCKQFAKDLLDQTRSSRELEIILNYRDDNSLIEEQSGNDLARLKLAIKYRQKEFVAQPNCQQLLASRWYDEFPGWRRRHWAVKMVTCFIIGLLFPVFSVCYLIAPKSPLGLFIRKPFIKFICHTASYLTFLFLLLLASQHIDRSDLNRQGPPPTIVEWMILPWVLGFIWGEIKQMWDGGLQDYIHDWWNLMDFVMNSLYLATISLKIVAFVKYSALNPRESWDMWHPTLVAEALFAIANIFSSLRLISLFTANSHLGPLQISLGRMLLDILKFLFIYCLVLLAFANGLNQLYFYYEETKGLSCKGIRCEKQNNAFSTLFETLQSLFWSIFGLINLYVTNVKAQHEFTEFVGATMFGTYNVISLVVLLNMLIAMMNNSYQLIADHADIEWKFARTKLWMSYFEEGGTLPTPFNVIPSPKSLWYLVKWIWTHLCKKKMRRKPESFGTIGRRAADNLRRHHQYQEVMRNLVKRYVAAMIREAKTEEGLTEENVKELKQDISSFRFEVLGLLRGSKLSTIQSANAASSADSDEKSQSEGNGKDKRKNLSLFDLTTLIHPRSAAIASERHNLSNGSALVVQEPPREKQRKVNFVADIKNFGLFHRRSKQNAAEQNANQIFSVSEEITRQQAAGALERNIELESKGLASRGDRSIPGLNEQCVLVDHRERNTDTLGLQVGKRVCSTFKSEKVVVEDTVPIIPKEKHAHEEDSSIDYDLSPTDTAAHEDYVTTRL
# Sequence of Short transient receptor potential channel 6 (Mus musculus) (Q61143 whole entry, looked up): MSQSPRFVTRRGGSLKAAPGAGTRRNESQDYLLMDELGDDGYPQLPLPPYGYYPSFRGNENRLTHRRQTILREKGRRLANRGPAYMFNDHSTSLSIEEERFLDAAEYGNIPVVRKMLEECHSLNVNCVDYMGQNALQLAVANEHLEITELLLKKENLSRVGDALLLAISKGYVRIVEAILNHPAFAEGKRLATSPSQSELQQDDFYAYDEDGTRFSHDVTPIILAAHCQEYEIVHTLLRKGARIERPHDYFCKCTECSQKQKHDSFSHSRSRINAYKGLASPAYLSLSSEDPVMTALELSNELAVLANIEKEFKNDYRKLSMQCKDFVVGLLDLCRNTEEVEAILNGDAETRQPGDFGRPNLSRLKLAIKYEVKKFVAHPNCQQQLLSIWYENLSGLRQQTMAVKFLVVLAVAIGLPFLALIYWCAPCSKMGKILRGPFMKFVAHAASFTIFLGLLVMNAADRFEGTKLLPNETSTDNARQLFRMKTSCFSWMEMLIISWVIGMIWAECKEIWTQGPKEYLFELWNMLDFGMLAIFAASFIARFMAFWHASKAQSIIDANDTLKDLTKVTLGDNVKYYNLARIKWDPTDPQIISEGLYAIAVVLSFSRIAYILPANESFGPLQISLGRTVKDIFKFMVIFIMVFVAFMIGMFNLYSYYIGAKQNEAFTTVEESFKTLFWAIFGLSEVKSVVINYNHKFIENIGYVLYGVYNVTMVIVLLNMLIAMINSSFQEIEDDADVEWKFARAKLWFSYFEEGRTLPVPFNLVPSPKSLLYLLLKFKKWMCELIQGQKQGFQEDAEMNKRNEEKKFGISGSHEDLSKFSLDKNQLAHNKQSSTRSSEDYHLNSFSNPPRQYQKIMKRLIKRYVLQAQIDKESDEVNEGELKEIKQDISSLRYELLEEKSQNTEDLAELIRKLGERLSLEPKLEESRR
smiles,measurement,setting,value
CN(C)CCCN(C(=O)c1ccc(S(=O)(=O)N2CCCCCC2)cc1)c1nc2ccc(F)cc2s1,activation,[1],278% (active)
same,outcome,[2],inactive
same,outcome,[3],inactive
same,outcome,[4],inactive
same,outcome,[5],inactive
same,outcome,[6],inactive
same,outcome,[7],inactive
same,outcome,[8],inactive
same,outcome,[9],inactive
same,outcome,[10],inactive
same,outcome,[11],inactive
same,activation,[12],44.3% (active)
same,outcome,[13],inactive
same,outcome,[14],inactive
same,activation,[15],27.1% (active)
same,outcome,[16],inactive
Cc1cccc(NC(=S)NCC(c2cccnc2)N(C)C)c1 (stereo not given),activation,[1],87% (active)
same,activation,[2],115% (active)
same,outcome,[3],inactive
same,outcome,[4],inactive
same,outcome,[5],inactive
same,outcome,[6],inactive
same,outcome,[7],inactive
same,outcome,[8],inactive
same,outcome,[9],inactive
same,activation,[10],33.5% (active)
same,outcome,[11],inactive
same,outcome,[12],inactive
same,outcome,[13],inactive
same,outcome,[14],inactive
same,outcome,[15],inactive
same,outcome,[16],inactive
CNC[C@H](CC1CCCCC1)NC[C@H](Cc1ccccc1)NCCC12CC3CC(CC(C3)C1)C2,activation,[1],219% (active)
same,outcome,[2],inactive
same,outcome,[3],inactive
same,outcome,[4],inactive
same,outcome,[5],inactive
same,outcome,[6],inactive
same,outcome,[7],inactive
same,outcome,[8],inactive
same,outcome,[9],inactive
same,outcome,[10],inactive
same,outcome,[11],inactive
same,activation,[12],63.4% (active)
same,outcome,[13],inactive
same,outcome,[14],inactive
same,activation,[15],51.7% (active)
same,outcome,[16],inactive
CN(C)C(CNC(=O)C1CC(=O)N(Cc2ccccc2)C1)c1ccccc1 (stereo not given),activation,[1],90% (active)
same,outcome,[2],inactive
same,outcome,[3],inactive
same,outcome,[4],inactive
same,outcome,[5],inactive
same,outcome,[6],inactive
same,outcome,[7],inactive
same,outcome,[8],inactive
same,outcome,[9],inactive
same,outcome,[10],inactive
same,outcome,[11],inactive
same,outcome,[12],inactive
same,outcome,[13],inactive
same,outcome,[14],inactive
same,outcome,[15],inactive
same,outcome,[16],inactive
CCCc1c(O)nc(SCCN(CCC)CCC)[nH]c1=O,activation,[1],96% (active)
same,outcome,[2],inactive
same,outcome,[3],inactive
same,outcome,[4],inactive
same,outcome,[5],inactive
same,outcome,[6],inactive
same,outcome,[7],inactive
same,outcome,[8],inactive
same,outcome,[9],inactive
same,outcome,[10],inactive
same,outcome,[11],inactive
same,activation,[12],12.4% (active)
same,outcome,[13],inactive
same,potentiation,[14],23.3% (active)
same,outcome,[15],inactive
same,outcome,[16],inactive
Cc1ccc(Sc2cc(C(=O)NCCN(C)C)c3ccccc3n2)cc1,activation,[1],91% (active)
same,outcome,[2],inactive
same,outcome,[3],inactive
same,outcome,[4],inactive
same,outcome,[5],inactive
same,outcome,[6],inactive
same,outcome,[7],inactive
same,outcome,[8],inactive
same,outcome,[9],inactive
same,outcome,[10],inactive
same,outcome,[11],inactive
same,activation,[12],24.6% (active)
same,outcome,[13],inactive
same,outcome,[14],inactive
same,outcome,[15],inactive
same,outcome,[16],inactive
CN(C)c1ccc(NC(=S)N2CCN(c3ncc(C(F)(F)F)cc3Cl)CC2)cc1,activation,[1],112% (active)
same,outcome,[2],inactive
same,outcome,[3],inactive
same,outcome,[4],inactive
same,outcome,[5],inactive
same,outcome,[6],inactive
same,outcome,[7],inactive
same,outcome,[8],inactive
same,outcome,[9],inactive
same,activation,[10],27.5% (active)
same,outcome,[11],inactive
same,activation,[12],54.3% (active)
same,outcome,[13],inactive
same,outcome,[14],inactive
same,outcome,[15],inactive
same,outcome,[16],inactive
CCCN(CCC)CCCNc1ccc2nnc(-c3ccc(F)cc3)n2n1,activation,[1],92% (active)
same,outcome,[2],inactive
same,outcome,[3],inactive
same,outcome,[4],inactive
same,outcome,[5],inactive
same,outcome,[6],inactive
same,outcome,[7],inactive
same,outcome,[8],inactive
same,outcome,[9],inactive
same,outcome,[10],inactive
same,outcome,[11],inactive
same,activation,[12],41.2% (active)
same,outcome,[13],inactive
same,outcome,[14],inactive
same,outcome,[15],inactive
same,outcome,[16],inactive
Cc1c(CN2CCC(n3nccc3NC(=O)C3CC3)CC2)[nH]c2ccccc12,activation,[1],138% (active)
same,outcome,[2],inactive
same,outcome,[3],inactive
same,outcome,[4],inactive
same,outcome,[5],inactive
same,outcome,[6],inactive
same,outcome,[7],inactive
same,outcome,[8],inactive
same,outcome,[9],inactive
same,activation,[10],26% (active)
same,outcome,[11],inactive
same,outcome,[12],inactive
same,outcome,[13],inactive
same,outcome,[14],inactive
same,outcome,[15],inactive
same,outcome,[16],inactive
Cc1ccc(-n2cc(CNCC3CC(=O)N(C4CC4)C3)c(-c3cccc(C)c3)n2)cc1 (stereo not given),activation,[1],165% (active)
same,outcome,[2],inactive
same,outcome,[3],inactive
same,outcome,[4],inactive
same,outcome,[5],inactive
same,outcome,[6],inactive
same,outcome,[7],inactive
same,outcome,[8],inactive
same,outcome,[9],inactive
same,activation,[10],52.5% (active)
same,outcome,[11],inactive
same,outcome,[12],inactive
same,outcome,[13],inactive
same,outcome,[14],inactive
same,outcome,[15],inactive
same,outcome,[16],inactive
COc1cccc(C(=O)N(C)CC2CCN(CCc3cccc(C(F)(F)F)c3)CC2)c1,activation,[1],93% (active)
same,activation,[2],77% (active)
same,outcome,[3],inactive
same,outcome,[4],inactive
same,outcome,[5],inactive
same,outcome,[6],inactive
same,outcome,[7],inactive
same,outcome,[8],inactive
same,outcome,[9],inactive
same,activation,[10],62.5% (active)
same,outcome,[11],inactive
same,outcome,[12],inactive
same,outcome,[13],inactive
same,outcome,[14],inactive
same,outcome,[15],inactive
same,outcome,[16],inactive
Cc1cc(OCCCCn2ccnc2)cc(C)c1Cl,activation,[1],102% (active)
same,outcome,[2],inactive
same,outcome,[3],inactive
same,outcome,[4],inactive
same,outcome,[5],inactive
same,outcome,[6],inactive
same,outcome,[7],inactive
same,outcome,[8],inactive
same,outcome,[9],inactive
same,activation,[10],50% (active)
same,outcome,[11],inactive
same,activation,[12],20.1% (active)
same,outcome,[13],inactive
same,outcome,[14],inactive
same,outcome,[15],inactive
same,outcome,[16],inactive
CCc1nc(NCCc2ccccn2)c2nnn(Cc3ccccc3F)c2n1,activation,[1],154% (active)
same,outcome,[2],inactive
same,outcome,[3],inactive
same,outcome,[4],inactive
same,outcome,[5],inactive
same,outcome,[6],inactive
same,outcome,[7],inactive
same,outcome,[8],inactive
same,outcome,[9],inactive
same,activation,[10],49% (active)
same,outcome,[11],inactive
same,activation,[12],36.2% (active)
same,outcome,[13],inactive
same,outcome,[14],inactive
same,outcome,[15],inactive
same,outcome,[16],inactive
COc1ccc(C(CNC(=O)CN2C(=O)NC3(CCCC3)C2=O)N(C)C)cc1 (stereo not given),activation,[1],121% (active)
same,outcome,[2],inactive
same,outcome,[3],inactive
same,outcome,[4],inactive
same,outcome,[5],inactive
same,outcome,[6],inactive
same,outcome,[7],inactive
same,outcome,[8],inactive
same,outcome,[9],inactive
same,outcome,[10],inactive
same,outcome,[11],inactive
same,outcome,[12],inactive
same,outcome,[13],inactive
same,outcome,[14],inactive
same,outcome,[15],inactive
same,outcome,[16],inactive
Cc1cc(C)n(-c2nc(SCCN(C)C)c3c4c(sc3n2)CCCC4)n1,activation,[1],162% (active)
same,outcome,[2],inactive
same,outcome,[3],inactive
same,outcome,[4],inactive
same,outcome,[5],inactive
same,outcome,[6],inactive
same,outcome,[7],inactive
same,outcome,[8],inactive
same,outcome,[9],inactive
same,outcome,[10],inactive
same,outcome,[11],inactive
same,outcome,[12],inactive
same,outcome,[13],inactive
same,outcome,[14],inactive
same,outcome,[15],inactive
same,outcome,[16],inactive
